# Only some compounds are listed: those with a hit (about 0.98% of all), similar ones and a draw of the others.
# RTF Ca sens act: increases calcium sensitivity of human cardiac regulated thin filaments; AID 493008; activation, % at 7.2 µM; IANBD-labeled TnC RTF fluorescence at EC20 calcium; 0% EC20 calcium, 100% full calcium; P19429+P45379; 0.24% of 340,000 active;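 active = activation above the mean over all tested compounds plus 3 SD, cut at about 30% in these data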;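 also: rise in fluorescence read as greater calcium sensitivity of cardiac thin filaments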
# RTF Ca sens inh: cardiac RTF calcium desensitization | P19429+P45379 | IANBD-labeled cardiac RTF, Ca2+ fluorescence | inhibition, % at 7.15 µM | 0.12% of 340,000 active;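 active = inhibition above the mean inhibition of all tested compounds plus 3 SD, cut at about 17% in these data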;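 also: assay run at fixed EC70 calcium of 1.6 mM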
# LANA-H2B inh: blocks KSHV LANA binding to histone H2A/H2B | Q9QR71 | cell-free LANA-H2A/H2B peptide, fluorescence polarization | inhibition, % (no concentration beside the values) | 0.6% of 320,000 active; in the data active = inhibition mostly above about 10%, no sharp cut-off; inactive = mostly below about 6.7%
# Keap1 Nrf2 FP: disrupts human Keap1 binding to Nrf2 peptide | Keap1 Kelch-Nrf2 peptide fluorescence polarization, 1536-well | inhibition, % at 9.4 µM | 0.15% of 340,000 active | AID 504523; in the data active = inhibition above about 12%;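 also: human Keap1 Kelch domain with fluorescein labeled Nrf2 9mer peptide probe; 0% = neutral control wells and 100% = peptide positive control; higher means more block of Keap1 binding to Nrf2 peptide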
# Target sequence (Q14145 whole entry, looked up, the tested form may be a part): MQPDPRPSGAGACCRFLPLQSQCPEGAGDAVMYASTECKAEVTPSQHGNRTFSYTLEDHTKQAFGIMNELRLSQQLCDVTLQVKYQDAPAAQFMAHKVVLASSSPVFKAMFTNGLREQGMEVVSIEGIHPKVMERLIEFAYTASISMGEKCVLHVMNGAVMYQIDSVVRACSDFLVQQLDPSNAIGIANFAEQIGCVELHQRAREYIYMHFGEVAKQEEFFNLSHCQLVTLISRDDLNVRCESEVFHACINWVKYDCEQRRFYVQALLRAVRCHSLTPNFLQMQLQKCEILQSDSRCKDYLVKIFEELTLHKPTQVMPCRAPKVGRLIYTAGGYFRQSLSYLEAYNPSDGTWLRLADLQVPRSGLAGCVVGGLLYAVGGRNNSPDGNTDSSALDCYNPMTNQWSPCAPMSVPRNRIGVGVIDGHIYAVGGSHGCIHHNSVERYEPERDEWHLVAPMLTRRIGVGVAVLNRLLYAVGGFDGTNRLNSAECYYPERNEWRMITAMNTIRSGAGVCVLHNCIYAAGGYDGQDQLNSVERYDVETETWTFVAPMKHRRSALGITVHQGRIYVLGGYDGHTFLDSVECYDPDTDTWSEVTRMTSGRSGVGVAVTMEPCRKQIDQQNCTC
# LANA DNA inh: inhibitors of KSHV LANA C-terminal domain DNA binding; inhibition, % at 9 µM; 0.078% of 340,000 active; AID 504423; MBP-C-LANA/FAM-LBS DNA binding, fluorescence polarization;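 active = highest replicate inhibition at or above 60% at 9 µM, even if other replicates fall short; inactive = all replicates below 60% inhibition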;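 also: 0% = neutral control wells and 100% = 4 µM acridine orange control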
# Numbers without * were called inactive; i = inactive; . = no result shown; + = active, no number; ! = a repeat was not active.
SMILES,RTF Ca sens act,RTF Ca sens inh,LANA-H2B inh,Keap1 Nrf2 FP,LANA DNA inh
CC(=O)Oc1cccc(/C=C2\Sc3ccccc3C2=O)c1,2,0,14*,-4,0
CCN(CC)c1ccc(/C=c2\sc3nnc(-c4ccccc4Cl)n3c2=O)cc1,47*,-62,-3,-4,7
CCN(C[C@H]1N[C@@](CC)(C(=O)OC)[C@H]2C(=O)N(Cc3ccccc3)C(=O)[C@@H]12)C(=O)Nc1ccc(C(F)(F)F)cc1,-5,4,+,3,-2
Cc1ccc(NC(=O)CN(C)C(=O)c2ccc(NS(=O)(=O)c3ccc4[nH]c(=O)[nH]c4c3)cc2)cc1,-2,2,29*,-4,1
NC(=O)c1ccc(NC(=O)C2COc3ccccc3O2)cc1 (configuration not stated),-1,-3,-5,69*,.
CC1=CC(=O)c2ccccc2C1=O,-4,3,-8,-2,1
CCC(CO)[n+]1c(C)cc(/C=C2\Sc3ccccc3N2Cc2ccccc2)cc1C (configuration not stated),40*,-23,-250,-22,-22
COc1ccc2[nH]c3c(c2c1)CCNC3C1CC=C(C)CC1 (configuration not stated),-3,-5,-10,-2,-1
CCCCn1c(N)c(N(CCOC)C(=O)C2CC(=O)N(c3cccc(SC)c3)C2)c(=O)[nH]c1=O (configuration not stated),0,-4,-8,-5,0
CC1CCN(c2ccc3c(c2)S(=O)(=O)c2cccc(C(=O)NCc4cccc(F)c4)c2C3=O)CC1,164*,-98,1,2,3
C[C@@H]1CN([C@H](C)CO)C(=O)c2cc(NC(=O)Nc3ccc(F)cc3)ccc2O[C@H]1CN(C)C(=O)Nc1ccc(C(F)(F)F)cc1,-7,-4,.,-3,-1
Oc1[nH]c2ccccc2c1C1=NCCCC1,0,-19,21*,3,-1
O=C1CCCN2N=C(SCC(=O)Nc3cccc(Cl)c3)SC2=N1,-1,-5,26*,-2,1
CN1CCCN(C(=O)c2cccc(Br)c2)CC1,7,-7,12*,-6,-1
CC1CN(C(=O)COC(=O)CSc2ccc([N+](=O)[O-])cc2)CC(C)O1 (configuration not stated),4,-10,.,-5,1
CC(Oc1ccccc1)C(=O)Nc1nnc(S(=O)(=O)N2CCCCCC2)s1 (configuration not stated),0,-9,-2,1,-1
COc1ccccc1C(=O)NC(=O)COC(=O)c1ccc(Cl)nc1,-5,-25,3,1,1
CC(C)c1cc(=O)oc2c3c4c(cc12)CCCN4CCC3,7,-18,-4,-1,8
Cc1ccc2[nH]cc(/C=C/c3cc[n+](C)cc3)c2c1,230*,-243,-228,-167,-21
CC[C@@]1(C(=O)OC)N[C@H](CN(C)S(=O)(=O)c2ccc(C(C)(C)C)cc2)[C@@H]2C(=O)N(Cc3ccccc3)C(=O)[C@@H]21,-5,-11,69*,-4,-3
Oc1[nH]c2ccccc2c1N=Nc1ccccc1Cl,65*,-89,.,1,-3
Nc1nonc1-n1nnc(C(=O)N/N=C/c2ccncc2)c1CSc1ccccc1,7,-8,1,-4,1
CCN(CC)CCNC(=O)C(Oc1ccccc1)Oc1ccccc1,-1,1,-5,1,-1
Nc1nc(SCC(=O)Nc2cccc(S(=O)(=O)N3CCCCCC3)c2)n[nH]1,4,-8,171*,-3,0
CC(C)CN(CCCNC(=O)CN1N=C(c2ccc(Cl)cc2)CCC1=O)CC(C)C,-5,-6,2,-6,-4
SMILES,RTF Ca sens act,RTF Ca sens inh,LANA-H2B inh,Keap1 Nrf2 FP,LANA DNA inh
CC1(C)CCN2CCC(C)(C)c3c(O)ccc1c32,85*,-167,7,-16,28
CCCCCC(=O)Nc1cc(S(=O)(=O)N2CCOCC2)ccc1N1CCN(C)CC1,-5,-2,-3,0,2
Cn1c(CSCc2ccccc2)nnc1SCC(=O)Nc1ccc(C(=O)O)cc1,-5,6,3,2,0
CC1(C)CC(NC(=O)C(c2ccccc2)c2ccccc2)CC(C)(C)N1,2,-4,8,1,-1
O=C(CSc1ccccc1)N1CCCC(N2CCN(c3ccccc3)CC2)C1 (configuration not stated),0,3,-4,-2,0
Cc1cc(C)cc(C(=O)Nc2ccncc2)c1,-1,-1,0,-4,0
CC(C)C(=O)c1cc2c(cc1NC(=O)c1ccccc1)OCCO2,31*,-4,-4,1,-2
O=C(O)c1[nH]c2ccccc2c1C(c1ccccc1)c1c(C(=O)O)[nH]c2ccccc12,-10,-2,-6,1,0
COc1ccccc1CNC(=O)CCc1nnc2ccc(NCCCN3CCCC3=O)nn12,5,2,3,4,2
O=P(O)(O)CP(=O)(O)O,.,.,81*,.,.
CC(C(=O)Nc1ccc(O)cc1C(=O)O)N1C(=O)/C(=C\c2cccs2)SC1=S (configuration not stated),-3,2,7,-4,3
COc1ccccc1C/C(N)=N/OC(=O)COc1cccc(C)c1C,-3,19*,+,-2,-2
C=Cc1c(C)c2cc3[nH]c(cc4nc(cc5nc(cc1[nH]2)C(C)=C5CCC(=O)O)C(CCC(=O)O)=C4C)c(C)c3C=C,-11,55*!,-2,1,64*
COc1ccccc1C1C(C#N)=C(N)Oc2c1oc(CO)cc2=O (configuration not stated),-5,-9,12*,-8,-1
CC1CCN(S(=O)(=O)c2cc3c4c(c2)CCN4C(=O)CC3)CC1,-2,0,4,-5,0
Cn1cc(/C=C2\SC(=S)N(NC(=O)c3ccccc3Cl)C2=O)c2ccccc21,74*,-148,-48,-7,0
COC(=O)c1ccc(C2/C(=C(/O)c3ccc4c(c3)CC(C)O4)C(=O)C(=O)N2Cc2ccncc2)cc1 (configuration not stated),-3,0,3,-4,0
O=C(CCNC(=O)c1ccccc1)OCC(=O)c1ccccc1,5,-2,-4,4,-1
Cc1ccc2nc(C(Cl)(Cl)Cl)nc(N/N=C/c3ccc([N+](=O)[O-])cc3)c2c1,0,-1,.,-5,0
COc1ccccc1C(=O)NC(=O)COC(=O)c1cccc(C)c1O,3,3,-3,3,0
CCOC(=O)C1C(=O)CC(C)(O)C(C(=O)OCC)C1c1ccc2c(c1)OCO2 (configuration not stated),-3,-6,178*,2,1
CC(=O)OC(C(=O)NCCN1CCOCC1)c1c(F)cccc1F (configuration not stated),-7,-1,-4,0,0
C=CCn1c(SCC(=O)Nc2ccc(-c3nc4ccc(C)cc4s3)cc2)nnc1-c1ccccc1,2,-14,159*,-4,1
O=C(CSc1nnc(CNC(=O)c2c(F)cccc2F)o1)Nc1ccc2c(c1)OCCO2,-6,2,7,-4,0
Cc1c(C)c2ccc(OCC(=O)N3CCOCC3)c(C)c2oc1=O,3,1,+,-1,1
CCCCn1c(N)c(N(Cc2ccccc2OC)C(=O)C(C)Oc2ccc(Cl)cc2)c(=O)[nH]c1=O (configuration not stated),-4,0,-4,0,-1
COC(=O)c1ccc(CNC(=O)CNC(=O)c2sc3ccccc3c2Cl)cc1,-13,-5,.,-5,0

# Screens as filed in PubChem BioAssay.
